The full list was thinned out, with hits kept by preference.
TSHR antag = Antagonists of the Thyroid Stimulating Hormone Receptor: HTS campaign. Thyrotropin receptor (Homo sapiens), P16473. TSHR-expressing cells, TSH-stimulated cAMP HTRF, 2 h; hits give low values. activity change, negative = inhibition, % at 11.5 µM. 0.2% of 330,000 active. AID 504810, 2011;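 active = activity change below a set negative limit, meaning inhibition stronger than a set level, cut at about -70% in these data; inconclusive = activity change between two set negative limits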; also: % is scaled to controls: 0 for no effect and ±100 for the full control effect
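TSHR-expressing cells, 200/well, pre-treated with compound, then stimulated with EC80 TSH (4nM final) for 2 hours at 37 deg C. cAMP measured by competitive HTRF: anti-cAMP cryptate antibody in lysis buffer plus cAMP-d2, read after 30 minutes at room temperature.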
NPSR antag = qHTS Assay for Antagonists of the Neuropeptide S Receptor: cAMP Signal Transduction; 1% of 220,000 active; Potency, µM (top dose mostly 38.3 µM), for the others: at the top dose activity change, negative = inhibition, actives largely listed as inhibitors; CHO-NPSR cells, cAMP TR-FRET, antagonist mode; AID 1461, 2008; also: potency is read from the fitted curve at half-maximal effect; % is scaled to controls: 0 for no effect and ±100 for the full control effect; nearly all actives have a fitted effect of over 50% in size
Target sequence (Q6W5P4 whole entry, looked up): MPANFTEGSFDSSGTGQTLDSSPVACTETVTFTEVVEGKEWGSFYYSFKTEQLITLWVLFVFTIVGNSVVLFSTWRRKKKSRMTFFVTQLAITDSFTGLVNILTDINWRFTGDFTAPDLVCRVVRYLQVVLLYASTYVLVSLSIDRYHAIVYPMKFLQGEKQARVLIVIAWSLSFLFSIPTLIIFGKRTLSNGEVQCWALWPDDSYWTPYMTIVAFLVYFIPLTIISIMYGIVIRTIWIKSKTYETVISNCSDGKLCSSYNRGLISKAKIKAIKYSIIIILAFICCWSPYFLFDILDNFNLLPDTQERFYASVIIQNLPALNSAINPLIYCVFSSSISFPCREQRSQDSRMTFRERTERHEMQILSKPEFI
PTHR1 agonist = qHTS for PTHR1 Agonists: Primary Screen | Parathyroid hormone/parathyroid hormone-related peptide receptor (Homo sapiens), Q03431 | Potency, µM (top dose mostly 115 µM), without a hit: at the top dose activation, most hits filed as activators | HEK293 GP2 PTHR1 cells, GloSensor cAMP luminescence, 1 h | 0.075% of 410,000 active; also: potency is read from the fitted curve at half-maximal effect; nearly all actives have a fitted effect of over 55% in size
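HEK-293-derived GP2 cells expressing PTHR1 and a GloSensor cAMP reporter, 3,000/well, plated overnight, given luciferin plus IBMX (each 0.5 mM as added) for 1 h at 37 °C, then compound for 1 h at 37 °C. Luminescence was read after 15 min at room temperature.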
RXFP1 antag = qHTS Assay for Antagonists of the Relaxin Receptor RXFP1 | HEK293-RXFP1, relaxin-stimulated cAMP HTRF, 30 min; hits give low values | activity change, negative = inhibition, % at 57.5 µM | 0.59% of 350,000 active | Relaxin receptor 1 (Homo sapiens), Q9HBX9 | AID 1259400, 2018;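 active = activity change of -60% or lower, but not beyond a set lower limit; inconclusive = change between -60% and -40%, or beyond the set limit; inactive = change above -40%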; also: % is scaled to controls: 0 for no effect and ±100 for the full control effect
GLP1R cytotox = qHTS of GLP-1 Receptor Inverse Agonists: Cytotox Screen; HEK293 cAMP-luciferase reporter cells, luminescence, 24 h; Potency, µM (doses to about 38.3 µM), without a hit: at the top dose activity change, negative = inhibition, hits mostly inhibitors; 0.13% of 410,000 active;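 also: loss of luciferase light is scored as toxicity; potency is read from the fitted curve at half-maximal effect; % is scaled to controls: 0 for no effect and ±100 for the full control effect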
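Quantitative HTS format, 1536 wells, 200 cells/uL seeded. Compounds: 23 nL, 24 h, 37 °C. Detection: luciferase reagent, luminescence at 12 min RT; decreased signal taken as cytotoxic.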
RXFP1 ag = qHTS Assay for Agonists of the Relaxin Receptor RXFP1; HEK293T-RXFP1 cAMP TR-FRET, 30 min; response scale: percent of porcine relaxin response, buffer zero; Potency, µM (doses to about 57.5 µM), for the others: at the top dose activation, most hits filed as activators; 0.3% of 370,000 active; AID 2676, 2010; also: potency is read from the fitted curve at half-maximal effect; % is scaled to controls: 0 for no effect and ±100 for the full control effect; nearly all actives have a fitted effect of over 60% in size
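HEK293T cells stably expressing RXFP1 were pretreated with the PDE4 inhibitor Ro 20174, exposed to compounds for 30 min at 37C, lysed, and cAMP was read by TR-FRET. Data normalized to buffer (basal) and 29 nM porcine relaxin (100%).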
An asterisk follows results filed as active; i = inactive; ? = inconclusive; / = no result given; [ ] = dose if it differs, or a comment. Unless noted, calls follow the shape of the dose curve; as a rule, active = well fitted curve in the direction sought with a large enough effect; inconclusive = small, poorly fitted or top-dose-only effect, or another doubt; inactive = no such curve, though single readings can be large; an effect the other way counts as inactive or inconclusive.

SMILES	TSHR antag	NPSR antag	PTHR1 agonist	RXFP1 antag	GLP1R cytotox	RXFP1 ag
CCOc1cccc(-c2c(C(=O)N/N=C/c3sccc3C)nnn2-c2nonc2N)c1	-11.5	/	-8.2%	-2.5	-22.3%	1.3%
N/C(=N\OC(=O)/C=C/c1ccccc1)c1ccc(Cl)cc1	9.3	-11.2%	-4.9%	-10.5	11.2µM*	0.2%
COC(CNC(=O)c1cccc(-n2c(=S)[nH]c3cc(Cl)ccc3c2=O)c1)OC	2.5	-9.4%	-24.0%	-22.0	-2.5%	-1.1%
CC(C)=CCOc1ccc(/C=C/C(=O)c2ccc(OCC=C(C)C)cc2OCC(=O)O)cc1	/	/	/	-102.3*	/	/
COc1nc(C)nc2c1sc1nc3c(cc12)COC(C)(C)C3	-2.6	-10.7%[46.1 µM]	-12.3%	6.1	9.2%	3.6%
NS(=O)(=O)c1ccc(CCNc2ncnc3c2cnn3-c2cccc(Cl)c2)cc1	/	/	-45.7%	-84.4*	-15.8%	3.3%
Cc1ccccc1C(=O)N1CC/C(=N/OS(=O)(=O)O)c2ccc(Cl)cc21	/	/	/	-14.9	/	/
O=C(O)CSCC(=O)NC1CCSC1=O (stereo not drawn)	/	/	/	-7.1	/	/
CCCNC(=O)c1nnsc1S(=O)c1ccc(Cl)cc1 (stereo not drawn)	-38.4	-32.8%	-87.7%	-71.2*	?	1.0%
C#CCSc1nnc(C)c(C)n1	/	/	-12.7%	/	-7.4%	/
CC/C=C(\C(=O)N[C@H]1C(=O)N2C(C(=O)OCOC(=O)C(C)(C)C)=C(COC(N)=O)CS[C@H]12)c1csc(N)n1	/	/	/	-5.6	/	/
CC(=O)c1c(C)[nH]c(C(=O)CN2C(=O)NC3(CCCCC3)C2=O)c1C	6.8	/	i	-2.0	-0.1%	-1.4%
CCCCCc1ccc(C(=O)CCCC)c(=S)[nH]1	-17.9	-58.0%	-4.7%	-64.2*	?	1.6%
COc1ccc(N(CC(=O)NCc2ccccc2Cl)S(=O)(=O)c2c(C)nn(C)c2C)cc1	/	/	-25.8%	/	-12.2%	-1.1%
CCC(=O)C(Cc1ccccc1)(Cc1ccccc1)CC(C)N(C)C (stereo not drawn)	/	/	/	-11.3	/	/
C=CCN1C=CC(=C/C=C(/C#N)C(=O)OCC)C=C1	-47.4	10µM*	-2.4%[57.5 µM]	-20.5	-16.4%	-2.0%
Cc1ccccc1Nc1scc(-c2ccc(Cl)cc2)[n+]1-c1ccccc1C	-14.4	7.94µM*	-14.7%	-15.2	-18.6%	1.6%
Cc1cccc[n+]1C1C(c2ccccc2)C(C#N)=C(C(=C=[N-])C#N)NC1(O)C1CC1 (stereo not drawn)	-0.3	16.2%[46.1 µM]	-15.7%[57.5 µM]	21.1	51.9%	15.4%
Cc1ccc(NC2=C/C(=N\S(=O)(=O)c3cccs3)c3ccccc3C2=O)c(C)c1	-36.0	3.98µM*	-67.8%	-11.9	?	-1.4%
COc1cc2nc(Cl)nc(N)c2cc1OC	/	/	/	3.7	/	/
Cc1ccc(C(=O)N2CCN(c3ccc([N+](=O)[O-])cc3-n3cccc3)CC2)cc1	-3.0	10µM*	-48.4%	-8.2	7.4%	-2.8%
CC(C)(C)c1csc(NC(=O)c2ccc(Cl)s2)n1	12.7	?	-24.0%	-100.7*	-3.9%	-1.3%
O=C(NC1CCOc2ccccc21)c1ccccn1 (stereo not drawn)	-91.7*	/	i	-24.8	-5.3%	1.1%
Cc1cc(NC(=O)c2csc([C@@H]3O[C@H](CO)[C@H](O)[C@H](O)[C@H]3O)n2)n(C)n1	/	/	-22.4%	/	3.0%	/
Cc1cc(NC(=O)CSc2nc3ccsc3c(=O)n2CCCC(=O)NCCc2ccccc2)no1	-8.8	?	i	-79.0*	?	2.6%
SMILES	TSHR antag	NPSR antag	PTHR1 agonist	RXFP1 antag	GLP1R cytotox	RXFP1 ag
Cc1ccc(CNC(=O)CCCn2nc(C)n3ccnc3c2=O)cc1	20.6	/	-23.9%	21.1	-6.3%	15.8µM*
Cc1cccc(CN2CCC(C(=O)Nc3cccc(-c4cccc(F)c4)c3)CC2)n1	-4.9	/	-12.8%	?	?	0.6%
CCOc1ccc(-c2cc3c(=O)n(CC(=O)NCc4ccc(F)cc4)ccn3n2)cc1	/	/	-11.0%	1.9	-4.3%	?
Cn1c(=O)c2c(ncn2CCC(=O)N/N=C/c2cccnc2)n(C)c1=O	-2.1	-9.5%[7.67 µM]	i	5.2	-8.7%	15.8µM*
O=C(CCOCCOCCOCCOCCC(=O)Nc1c(I)cc(I)c(C(=O)O)c1I)Nc1c(I)cc(I)c(C(=O)O)c1I	/	/	/	-9.4	/	/
CCCCn1c(NC(=O)c2ccc(Br)o2)c(S(=O)(=O)c2ccccc2)c2nc3ccccc3nc21	-20.1	10µM*	-22.1%[57.5 µM]	-9.3	13.4%	?
CCOc1ccc(N(CC(=O)OC)S(=O)(=O)c2ccc3c(c2)n(C)c(=O)c(=O)n3C)cc1	12.0	-6.6%[46.1 µM]	-15.4%	-19.6	1.4%	4.0%
O=C(OCn1ncc(Cl)c(Cl)c1=O)c1ccc(F)cc1	?	?	/	/	/	4.9%
O=C1/C(=C/c2ccccn2)SC(=S)N1Nc1ncc(C(F)(F)F)cc1Cl	/	/	-12.3%	-71.8*	-12.2%	/
COc1ccc(N(Cc2cccs2)C(=O)c2ccc(OCC(C)C)cc2)cc1	/	/	-23.9%	?	-2.3%	-3.5%
COC(=O)C(C)NC(=O)C12CC3CC(C1)CC(c1ccc(C)cc1)(C3)C2 (stereo not drawn)	-2.3	/	-6.1%	-21.7	1.6%	3.1%
CCOC(=O)/C(=C\c1cccc(O)c1)c1nc2sc(C)c(C)c2c(=O)[nH]1	-8.2	10µM*	-43.8%	?	?	0.4%
O=c1[nH]c(=O)n(Cc2ccccc2)c2nc(-c3ccc(Oc4ccc(F)cc4)c([N+](=O)[O-])c3)n(CCO)c12	-5.3	6.31µM*	-19.9%	-17.6	?	-2.8%
CCCNC(=O)Cn1c(=O)c2cccn2c2cccnc21	/	/	?	3.8	-0.9%	-3.1%
CCOC(=O)CC(=O)CSc1ncnc2c1oc1ccccc12	229.7	?	-17.8%[57.5 µM]	25.2	12.2%	0.794µM*
O=C(NCCc1ccccc1)c1cccnc1N1CCCCCC1	-80.4*	-5.5%[7.67 µM]	-26.6%[57.5 µM]	-1.9	11.4%	2.9%
COc1ccccc1N(C(=O)CCl)c1cn(C(C)=O)c2ccccc12	0.6	?	-28.4%	3.0	?	0.0%
Oc1ccccc1/C=N/NC(=S)NC1CC2CC1C1C=CCC21 (stereo not drawn)	13.8	?	-50.4%	-26.5	4.47µM*	-0.2%
Cc1cccc(Nc2nc(N)c([N+](=O)[O-])c(N3CCC(C)CC3)n2)c1	0.4	-24.4%	-35.5%	-68.7*	?	1.3%

Screens as filed in PubChem BioAssay.
